# An excerpt weighted towards active compounds, which were near 27% of everything screened.
# CYP2C19 inh: human CYP2C19 inhibition; inhibition, % at 5 µM; 96,000 compounds, 21% hits; P33261; CYP2C19 Supersomes, luciferin-H EGE luminescence, 30 min;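 active = CYP2C19 inhibition above a set limit at 5 µM in the primary screen, cut at about 50% in these data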;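 also: plate controls were negative control wells for no effect and 2.5 mM tranylcypromine positive control for full effect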
# CYP2C9 inhib: human CYP2C9 inhibition; P11712; CYP2C9 Supersomes, luciferin-H conversion, luminescence; inhibition, % at 5 µM; 96,000 compounds, 20% hits; AID 777;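 active = blocking of liver enzyme CYP2C9 beyond about 50% at 5 µM, limit read from the data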
# Target sequence (P11712 whole entry, looked up): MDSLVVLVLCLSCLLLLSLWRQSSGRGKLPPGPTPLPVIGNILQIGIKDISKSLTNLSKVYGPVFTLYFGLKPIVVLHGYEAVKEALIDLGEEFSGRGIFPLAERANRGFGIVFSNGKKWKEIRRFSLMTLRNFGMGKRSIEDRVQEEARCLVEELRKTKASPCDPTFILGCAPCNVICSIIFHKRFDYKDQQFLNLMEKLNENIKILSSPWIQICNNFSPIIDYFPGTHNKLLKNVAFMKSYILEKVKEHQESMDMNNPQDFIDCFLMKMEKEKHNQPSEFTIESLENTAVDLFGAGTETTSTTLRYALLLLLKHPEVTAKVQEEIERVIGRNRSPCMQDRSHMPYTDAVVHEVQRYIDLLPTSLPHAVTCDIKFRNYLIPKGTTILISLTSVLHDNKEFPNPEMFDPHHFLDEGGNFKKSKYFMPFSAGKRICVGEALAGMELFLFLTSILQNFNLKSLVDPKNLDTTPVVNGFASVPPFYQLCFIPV
# CYP2C19 act: cytochrome P450 2C19 (human) activation; P33261; recombinant CYP2C19, luciferin-H EGE luminescence; stronger effect = higher value; 0 = fully inhibited enzyme, 1 = untreated enzyme; activation factor at 5 µM; 96,000 tested, under 10 active;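 active = activation factor of at least 2 at 5 µM in the primary screen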;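 also: 0 = wells with 2.5 mM tranylcypromine and 1 = vehicle-only wells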
# CYP2C9 act: CYP2C9 (human) activation | P11712 | 96,000 compounds, 1.4% hits | AID 1024 | activation factor at 5 µM | recombinant CYP2C9, luciferin-H conversion, luminescence; stronger effect = higher value; factor 1 = untreated enzyme, 0 = blocked;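 active = activation factor of 2 or more for CYP2C9 at a 5 µM dose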;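 also: 0 = sulfaphenazole-blocked wells and 1 = vehicle-only wells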
# sEH inhibitor: inhibitors of human soluble epoxide hydrolase | AID 707 | 91,000 compounds, 0.34% hits | recombinant human sEH enzymatic activity assay | inhibition, % at 2 µM; in the data active = inhibition above about 80%
# sEH activator: increases human soluble epoxide hydrolase activity. P34913. purified human sEH enzymatic activity, activator screen. activation, % at 2 µM. 91,000 compounds, 0.04% hits. AID 717; in the data active = activation above about 37%
# * = called active by the depositor; x = no result shown.
SMILES,CYP2C19 inh,CYP2C9 inhib,CYP2C19 act,CYP2C9 act,sEH inhibitor,sEH activator
COc1ccc(-n2ncc3c(=O)n(CC(=O)N4c5ccccc5CC4C)cnc32)cc1 (stereo unspecified),x,x,x,x,10.8,-6.9
CCOC(=O)N1CCN(C(=O)CN(C)S(=O)(=O)c2ccc3c(c2)C(C)(C)C(=O)N3C)CC1,5.3,20.1,0.9,0.8,-9.7,9.8
CCOC(=O)c1ccc2c(c1)nc(SCc1cn3ccsc3n1)n2CC,27.9,52.4*,0.7,0.5,-0.4,-1.5
N#Cc1ccc(OCc2nnc(SCC(=O)N3CCCc4ccccc43)n2-c2ccccc2)cc1,85.2*,86.8*,0.1,0.1,-0.3,4.4
Cc1ccc(-n2nnnc2-c2cnn(-c3ccc(F)cc3)c2C(F)(F)F)cc1,x,x,x,x,-7.6,6.3
CC1CCN(C2(O)C(=O)Nc3ccc([N+](=O)[O-])cc32)CC1 (stereo unspecified),42.2,66.4*,0.6,0.3,3.4,0.6
COc1ccccc1NC(=O)CSc1nc2n[nH]c(C)c2c(=N)n1-c1ccccc1Cl,x,x,x,x,5.6,-4.4
CCOc1ccc(C(=O)NCCC(=O)NCCCC(=O)O)cc1,19.7,45.3,0.8,0.5,-6.6,8.2
Cc1ccc2c(c1)nnn2C1CCN(CC(=O)NCCc2ccccc2)CC1,52.2*,35.2,0.5,0.6,14.9,-16.5
COc1ccc(Cl)cc1NC(=O)C12CCC(C)(C(=O)O1)C2(C)C (stereo unspecified),83.1*,-65.0,0.2,1.6,0.1,-1.3
CC12C=CC3(O1)C(C(=O)N(c1ccccc1)C3C(=O)NC1CCCC1)C2C(N)=O (stereo unspecified),x,x,x,x,10.4,-8.1
COc1ccc(-c2oc(NC(=O)CCl)c(C#N)c2-c2ccc(OC)cc2)cc1,54.3*,96.2*,0.5,0,5.7,-6.6
CCOc1cc(C(=O)NCCN2CCOCC2)cc(OCC)c1OCC,x,x,x,x,0.9,-3.4
O=C(NNC(=S)Nc1ccccc1)c1ccncc1,69.5*,69.2*,0.3,0.3,2.8,-2.1
O=C(COC(=O)c1ccccc1NC(=O)c1ccco1)Nc1ncc(Cl)cc1Cl,28.0,64.1*,0.7,0.4,8.5,-5.6
CC(=O)OCCCN1c2ccccc2Nc2nnc(-c3ccccc3)cc21,61.3*,x,0.4,x,8.2,-5.5
CCc1nc(SCC(=O)N2c3ccccc3Sc3ccccc32)c2ccccc2n1,-0.5,53.3*,1,0.5,-10.0,10.3
CC(C)(C)SCCNC(=O)c1ccc(NS(C)(=O)=O)cc1,-12.8,20.2,1.1,0.8,7.8,-6.4
O=S(=O)(c1ccc2c(c1)OCCCO2)N1CCNCC1,-6.0,-10.9,1.1,1.1,-2.5,2.1
O=C(Cc1ccccc1)NC(Nc1ccccc1)C(Cl)(Cl)Cl (stereo unspecified),82.4*,73.3*,0.2,0.3,-10.1,12.5
CN(C(=O)c1ccccc1Cl)C1CCCCC1,75.4*,37.4,0.2,0.6,0.2,3.1
Cc1cc(C)c2c(-n3cccc3)c(NC(=O)OC(C)C)sc2n1,13.2,37.2,0.9,0.6,0.3,-2.8
O=C(CNCCC1=CCCCC1)Nc1ccc(N2CCCCCC2)cc1,0.4,2.5,1,1,47.8,-49.2
Cc1ccc(C(C(=O)NC2CCCC2)N(Cc2cccs2)C(=O)c2csnn2)o1 (stereo unspecified),x,x,x,x,-3.4,9.4
O=C(Nc1ccc(N2CCCCC2)cc1)c1cccnc1Cl,15.9,-1.6,0.8,1,-1.2,-1.6
SMILES,CYP2C19 inh,CYP2C9 inhib,CYP2C19 act,CYP2C9 act,sEH inhibitor,sEH activator
CCOc1ccc(OCCN2C(=O)NC3(CCCc4ccccc43)C2=O)cc1 (stereo unspecified),18.4,45.0,0.8,0.6,x,x
COC(=O)c1ccccc1NC(=O)c1cc2n(n1)C(C(F)F)CC(C(F)F)N2 (stereo unspecified),2.4,12.7,1,0.9,5.4,-5.3
CCN1CCN(C(=O)Nc2ccccc2OC)CC1,x,x,x,x,0.4,-2.2
O=C1c2ccccc2C(=O)N1CCCc1nc(-c2ccncc2)no1,41.2,43.4,0.6,0.6,7.9,-8.3
CCOC(=O)c1ccc(NCc2ccncc2)cc1,x,x,x,x,1.3,-0.1
Cc1cccc(C)c1-n1nnnc1C1(Nc2ccccc2)CCCCC1,61.0*,61.1*,0.4,0.4,6.6,-4.7
COc1ccc(-c2nc(SC)n(S(=O)(=O)c3ccccc3)n2)cc1,69.3*,62.0*,0.3,0.4,5.9,-5.8
O=C(Oc1cc(-c2ccccc2)no1)c1ccc(Cl)cc1,-8.8,4.7,1.1,1,-10.6,10.7
CC(=O)c1cccc(NC(=O)N2CCCC2C(=O)Nc2cc(C)ccc2C)c1 (stereo unspecified),1.1,45.3,1,0.5,6.9,-7.9
COc1cccc(C2C(C(N)=O)=C(C)Nc3nc(-c4ccccc4Cl)nn32)c1 (stereo unspecified),60.4*,33.8,0.4,0.7,x,x
COC(=O)c1[nH]c2ccc(C)cc2c1NS(=O)(=O)c1ccc(F)c(C)c1,75.5*,52.1*,0.2,0.5,-11.5,10.9
Cc1cc(NC(=O)CCCSc2nc(-c3ccco3)cc(C(F)(F)F)n2)n(-c2ccccc2)n1,x,x,x,x,1.1,4.6
O=C(CC(NS(=O)(=O)c1ccc(Cl)cc1)c1ccco1)N1CCc2ccccc21 (stereo unspecified),12.3,-1.8,0.9,1,-12.1,9.0
O=C(NCc1ccccc1)c1ccc(-c2ccccc2F)o1,62.0*,47.7,0.4,0.5,3.9,-1.6
COc1cc(-n2cnnn2)ccc1S(=O)(=O)N1CCOCC1,-4.1,-3.3,1,1,12.5,-13.7
CCOc1cc(S(=O)(=O)N(Cc2ccccc2)Cc2ccccc2)c(OCC)cc1-n1cnnn1,24.4,40.9,0.8,0.6,-3.4,2.3
CC(=O)Nc1ccc(S(=O)(=O)N(C2=NCC(C)S2)c2ccccc2)cc1 (stereo unspecified),x,x,x,x,-9.1,9.4
CCOc1ccc(CN2CCNC(=O)C2CC(=O)OC)cc1 (stereo unspecified),-15.3,-12.1,1.2,1.1,-14.5,13.3
N/C(Cc1ccc(Cl)c(Cl)c1)=N\OC(=O)c1cccs1,37.8,62.9*,0.6,0.4,-0.7,-0.9
Cc1cc(=O)c2ccccc2s1,28.3,-13.0,0.7,1.1,-11.6,12.2
CCOC(=O)C1=C(C)OC(N)=C(C#N)C1c1cc2cc(C)ccc2nc1N1CCCCC1 (stereo unspecified),x,x,x,x,19.7,-17.1
Cc1ccnc(NC(=O)C2CCC(CNc3c(N4CCCC4)c(=O)c3=O)CC2)c1 (stereo unspecified),20.4,16.8,0.8,0.8,-5.6,5.3
COC(=O)C1=C(C)Nc2nc(-c3ccccc3)nn2C1c1ccc(C)o1 (stereo unspecified),65.9*,70.6*,0.3,0.3,-13.8,12.3
CCCC(=O)OC1CC(C)N(C(=O)c2ccccc2)c2ccc(C)cc21 (stereo unspecified),x,x,x,x,14.0,-11.9
COCCCNC(=O)c1ccc2nc3ccccc3c(=O)n2c1,23.8,22.7,0.8,0.8,4.7,-3.3
CCOC(=O)c1sc(NC(=O)C(CC)Sc2nnc3c4ccccc4n(C(C)C)c3n2)nc1C (stereo unspecified),35.2,66.5*,0.6,0.3,x,x

# Screening data from PubChem BioAssay.
